Bioassay records from PubChem BioAssay.
Compounds with a hit are over-represented: about 4.1% of the library has one in this group of screens.
beta cell repl: inducers of MIN6 beta-cell proliferation, primary screen, ATP luminescence, uHTS. MIN6 cells proliferation, ATPlite luminescence, 48 h; cells starved in 0.2% serum; 100% = growth in 10% serum. proliferation, % at 10 µM. AID 2380, 2010. 330,000 tested, 0.29% active;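 active = compounds whose signal lies at least 3.5 SD above the mean of all wells on their plate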;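 also: 0% = DMSO-treated cells in low-serum medium and 100% = 10% serum control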
pCIP destab: p/CIP-EGFP fusion destabilizers, primary screen, fluorescence, F442A cells; 290,000 tested, 0.01% active; AID 1984, 2009; 16 h; Q05BA5; decrease of EGFP signal, % at 10 µM;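 active = EGFP signal decrease of at least 30% at 10 µM or well 3 SD below plate mean, unless failing retest; inactive = the rest, including hits failing retest or dose response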
FAS TE block: FAS thioesterase domain inhibitors, primary screen, biochemical, fluorescence intensity, uHTS; Fatty acid synthase (Homo sapiens), P49327; recombinant FAS-TE, OMFH fluorogenic substrate, fluorescence endpoint; inhibition, % at 15 µM; 360,000 tested, 0.67% active; AID 602261, 2012;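 active = compounds whose normalised, plate-corrected inhibition of enzyme fluorescence in the single-dose primary screen is 50% or more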;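 also: 0% = DMSO with enzyme and 100% = substrate without enzyme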
MPTP inh: mitochondrial permeability transition pore inhibitors, primary screen, biochemical, isolated mouse mitochondria, absorbance | 360,000 tested, 1.4% active | inhibition, % at 10 µM | Ca2+ swelling absorbance, 30 min | AID 602449, 2012;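 active = inhibition of 50% or more, scaled per plate between neutral and stimulator controls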;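 also: 0% = DMSO wells given calcium and 100% = 1 mM EGTA wells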
NR3A LBD binder: binders of NR3A ligand-binding domain, primary screen, biophysical, differential scanning fluorimetry, uHTS. Glutamate receptor ionotropic, NMDA 3A (GRIN3A) ligand-binding domain. NR3A LBD differential scanning fluorimetry, Tm shift; 0% = protein alone, 100% = glycine-bound protein. Tm shift relative to glycine control, % at 25 µM. 340,000 tested, 2.5% active. AID 1259313, 2017;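 active = melting temperature shift of at least 10% of the positive control shift, at one fixed dose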
Rh123 counter: fluorescence retest of MPTP screen hits in isolated mitochondria, single concentration; inhibition, % at 10 µM; membrane potential, Rhodamine 123 fluorescence; 5,000 tested, 78% active; shares compounds with MPTP inh; AID 624504, 2012; in the data active = inhibition above about 22%;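 also: 0% = DMSO vehicle and 100% = positive control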
MPTP abs DR: mitochondrial permeability transition pore inhibitors, dose response, biochemical, absorbance, uHTS hits; shares compounds with MPTP inh; isolated mitochondria swelling; IC50, µM; 780 tested, 58% active; in the data active = IC50 below about 20 µM
MPTP counter DR: fluorescent counter-screen in isolated mitochondria, dose response, counter-screen for MPTP inhibitor project, biochemical, fluorescence, uHTS hits. isolated mitochondria counterscreen, fluorescence read-out. shares compounds with MPTP inh. 780 tested, 49% active. IC50, µM. AID 651564, 2012; in the data active = IC50 below about 80 µM
* hit, by the source's call.

Screening O=c1c2cc(F)ccc2[nH]c(=S)n1CCCN1CCOCC1 returned beta cell repl 1, pCIP destab 2, FAS TE block -4, MPTP inh 3 and NR3A LBD binder 0.
Screening COc1cc(CCN(C(C)=O)C2C(=O)Nc3ccccc3N=C2c2ccc3c(c2)OCO3)cc(OC)c1 (stereo not given) returned FAS TE block 1 and MPTP inh 0.
`O=C(NNc1nc2c(F)cccc2s1)c1ccc(F)cc1` gave beta cell repl 5, pCIP destab -37, FAS TE block -13, MPTP inh 66*, NR3A LBD binder 4 and Rh123 counter 90*.
Screening O=C(COC(=O)Cc1ccc(Cl)c(Cl)c1)Nc1ccc2[nH]c(=O)[nH]c2c1 returned beta cell repl 0, FAS TE block -6, MPTP inh -2 and NR3A LBD binder 5.
Screening CCOC(=O)c1ccc(-n2[nH]c(-c3ccccc3)cc2=O)cc1 returned beta cell repl -6, pCIP destab -6, FAS TE block 0, MPTP inh 88*, NR3A LBD binder -5 and Rh123 counter 79*.
`CCc1nc2ccc(C(=O)Nc3cccc(NS(C)(=O)=O)c3)cn2c1N(CC)Cc1cccc(Br)c1` gave FAS TE block 23 and MPTP inh 2.
`CCc1cccc(CC)c1NC(=O)COC(=O)CCc1cc(OC)c(OC)c(OC)c1` gave beta cell repl 0, pCIP destab -3, FAS TE block -2, MPTP inh -4 and NR3A LBD binder -1.
O=C(COc1ccc(-c2ccccc2)cc1)Nc1cccnc1 was read as beta cell repl -8, FAS TE block 11, MPTP inh 87*, NR3A LBD binder -6 and Rh123 counter 102*.
O=C1C=C(c2c(O)ccc3ccccc23)c2ccccc2C1=O was read as FAS TE block 11, MPTP inh 65*, NR3A LBD binder -8 and Rh123 counter 50*.
Screening CN(Cc1cc(Cl)cc(Cl)c1O)Cc1c(O)ccc2ccccc12 returned FAS TE block 27, MPTP inh 89*, NR3A LBD binder 10 and Rh123 counter 85*.
`CCC(=O)c1ccc2c(c1)N(CCCN(C)C)c1ccccc1S2` gave beta cell repl -8, FAS TE block 2, MPTP inh 72*, NR3A LBD binder -2 and Rh123 counter -15.
`Cc1ccc(Nc2nc(C)c(CCC(C)C)c(=O)[nH]2)cc1` gave beta cell repl 0, pCIP destab 3, FAS TE block -3, MPTP inh 5 and NR3A LBD binder -1.
`CC(C)OC(=O)COc1cc(O)c2c(=O)cc(-c3ccccc3)oc2c1` gave beta cell repl 7, pCIP destab -9, FAS TE block 2, MPTP inh 2 and NR3A LBD binder -2.
Cc1cccc(N=C2NC(=O)S/C2=C\c2ccco2)c1 was read as beta cell repl -5, pCIP destab -1, FAS TE block 2, MPTP inh 71*, NR3A LBD binder -7 and Rh123 counter 54*.
CCOC(=O)c1c(C)[nH]c(C(=O)NCc2ccco2)c1C was read as beta cell repl 1 and pCIP destab -7.
Screening COc1ccc2c(c1)c(CC(=O)Nc1nnc(C3CC3)s1)c(C)n2C(=O)c1ccc(Cl)cc1 returned beta cell repl -4, pCIP destab 2, FAS TE block -1, MPTP inh 3 and NR3A LBD binder -4.
For Cc1ccc(C(C)C)c(OCCNC(=O)c2ccccc2O)c1 the results were beta cell repl -4, pCIP destab -6, FAS TE block 28, MPTP inh 88*, NR3A LBD binder 0 and Rh123 counter 83*.
CC1(C(=O)NS(=O)(=O)c2ccccc2Cl)CCN1C(=O)C1CCCCC1 (stereo not given) was read as FAS TE block -14 and MPTP inh -1.
`Cc1cccc(C)c1NS(=O)(=O)c1ccc(NC(=O)c2ccc(Cl)c([N+](=O)[O-])c2)cc1` gave beta cell repl -6, pCIP destab 4, FAS TE block 45, MPTP inh 74*, NR3A LBD binder 19* and Rh123 counter 81*.
Screening [O-]/C(=C(\C(=S)Nc1ccc(SC(F)F)cc1)[n+]1cccc(CO)c1)c1ccc(Cl)s1 returned beta cell repl -6, pCIP destab -10, FAS TE block 16, MPTP inh 101*, NR3A LBD binder 2 and Rh123 counter 85*.
For CCOc1ccccc1NC(=O)CCNC(=O)N1CC(=O)Nc2ccccc21 the results were FAS TE block -7 and MPTP inh -1.
Screening CC(=O)c1ccc(NC(=O)Nc2ccc(S(=O)(=O)N3CCCC3)cc2)cc1 returned beta cell repl -4, pCIP destab -4, FAS TE block 4, MPTP inh 80*, NR3A LBD binder 30* and Rh123 counter 93*.
For Cc1oc(-c2ccc(Cl)cc2)nc1CN1CCC(C(=O)N2CCc3ccccc3C2)CC1 the results were beta cell repl -7, pCIP destab -11, FAS TE block 30, MPTP inh 10 and NR3A LBD binder 1.
Screening COc1ccc(CCN(C)C(=O)c2cc(-c3ccccc3)nc3ccccc23)cc1OC returned beta cell repl 0, pCIP destab -6, FAS TE block 3, MPTP inh -2 and NR3A LBD binder 1.
For O=C(CSc1nnc(CNC(=O)c2ccccc2F)o1)c1ccc(Cl)cc1 the results were beta cell repl -2, pCIP destab -9, FAS TE block 1, MPTP inh 69*, NR3A LBD binder 1, Rh123 counter 13, MPTP abs DR inactive and MPTP counter DR 26*.
Screening Cc1ccccc1-c1csc(C(O)c2cccnc2)n1 (stereo not given) returned FAS TE block -4 and MPTP inh 1.
